Screening data deposited in PubChem by National Center for Advancing Translational Sciences (NCATS).
The entries come from a sample that favours hits as a whole.
KDM5B inh: blocks human KDM5B histone demethylase activity; 2.6% of 220,000 active; AID 1347165; KDM5B demethylase, FDH-coupled NADH fluorescence (FDH is formaldehyde dehydrogenase); Potency, µM (doses to about 57.7 µM), usual class: inhibitors; Q9UGL1; active means well fitted inhibition curve with a large enough effect; further: nearly all actives have a fitted effect of over 70% in size
Target sequence (Q9UGL1 whole entry, looked up): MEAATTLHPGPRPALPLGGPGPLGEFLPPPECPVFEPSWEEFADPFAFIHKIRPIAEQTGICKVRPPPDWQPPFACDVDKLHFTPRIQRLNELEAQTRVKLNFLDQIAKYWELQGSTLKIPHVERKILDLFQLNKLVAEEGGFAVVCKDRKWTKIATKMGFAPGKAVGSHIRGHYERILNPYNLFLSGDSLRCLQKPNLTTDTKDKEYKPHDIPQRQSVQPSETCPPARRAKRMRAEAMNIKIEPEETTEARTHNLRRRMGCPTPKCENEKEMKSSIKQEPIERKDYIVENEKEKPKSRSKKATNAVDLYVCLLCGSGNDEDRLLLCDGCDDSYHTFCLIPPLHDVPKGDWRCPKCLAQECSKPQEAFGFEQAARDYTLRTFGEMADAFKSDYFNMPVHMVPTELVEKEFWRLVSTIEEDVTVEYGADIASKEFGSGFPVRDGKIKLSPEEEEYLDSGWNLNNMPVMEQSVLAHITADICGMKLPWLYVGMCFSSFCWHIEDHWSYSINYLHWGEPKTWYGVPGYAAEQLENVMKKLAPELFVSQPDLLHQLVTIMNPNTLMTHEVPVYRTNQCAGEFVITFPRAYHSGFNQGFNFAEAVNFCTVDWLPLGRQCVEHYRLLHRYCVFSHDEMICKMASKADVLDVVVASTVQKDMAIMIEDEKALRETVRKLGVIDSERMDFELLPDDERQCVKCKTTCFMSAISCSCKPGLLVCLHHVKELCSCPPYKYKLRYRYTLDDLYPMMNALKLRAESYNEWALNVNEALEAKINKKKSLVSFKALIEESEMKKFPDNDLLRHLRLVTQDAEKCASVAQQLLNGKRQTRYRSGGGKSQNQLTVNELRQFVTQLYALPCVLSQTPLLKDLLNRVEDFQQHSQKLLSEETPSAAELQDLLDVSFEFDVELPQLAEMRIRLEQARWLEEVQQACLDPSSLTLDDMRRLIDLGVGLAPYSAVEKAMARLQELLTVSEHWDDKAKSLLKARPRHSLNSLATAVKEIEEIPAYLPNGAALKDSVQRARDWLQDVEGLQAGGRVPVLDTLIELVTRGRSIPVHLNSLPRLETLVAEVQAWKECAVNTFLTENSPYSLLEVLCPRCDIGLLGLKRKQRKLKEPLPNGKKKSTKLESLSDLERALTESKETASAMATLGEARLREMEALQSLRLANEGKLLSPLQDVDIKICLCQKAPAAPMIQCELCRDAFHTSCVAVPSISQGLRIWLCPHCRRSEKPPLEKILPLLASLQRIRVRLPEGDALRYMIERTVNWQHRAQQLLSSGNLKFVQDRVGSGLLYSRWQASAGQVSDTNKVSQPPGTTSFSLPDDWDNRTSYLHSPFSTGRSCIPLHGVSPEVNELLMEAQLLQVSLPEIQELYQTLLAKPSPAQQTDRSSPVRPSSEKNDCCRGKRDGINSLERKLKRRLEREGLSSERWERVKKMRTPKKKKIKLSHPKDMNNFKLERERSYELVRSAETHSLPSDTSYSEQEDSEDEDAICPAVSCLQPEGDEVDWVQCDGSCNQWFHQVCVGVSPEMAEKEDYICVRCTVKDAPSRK
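Measured: NADH fluorescence change, 30 min, RT. System: KDM5BΔAP 200 nM final, H3K4me3 peptide, α-KG, Fe(II), ascorbate, NAD⁺ plus FDH, pH 7.5 HEPES. Compounds: titrated, 10 min pre-incubation with enzyme.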
Of the large screens only hits and unclear results are named; the others gave an inactive call.

Cc1ccc(NC(=O)Cn2c(N3CCc4ccccc4C3)nc(C)cc2=O)c(C)c1	none
COc1ccc(CNC(=O)c2cnc3cc(C)ccn3c2=O)cc1	none
Cc1noc(C)c1-c1cc2c(c(-c3ccccc3)c1)C(=O)N(C)C2	none
CCc1ccc(NC(=O)c2sc3nc4c(cc3c2N)CN(C(C)C)CC4)cc1	none
COc1ccc(-c2cc(C(=O)NCc3c(C)cc(C)[nH]c3=O)c3c(c2)N(C(C)C)CCO3)cc1OC	KDM5B inh 35µM
O=C1CC2CCN(Cc3ccc(C(F)(F)F)cc3)CC2CCN1 (centres undefined)	none
CC(C)C(=O)NC1CCC(c2ccccc2)CC1 (centres undefined)	none
O=C(Nc1ccc(-c2cccc(F)c2)cc1)C1CCCN(C(=O)c2ccncc2)C1 (centres undefined)	none
COc1ccc(-c2onc(C)c2-c2ccc(OC)c(OC)c2)c(O)c1	none
CCCOc1c(C(=O)OC)sc2ccc(NC(=O)c3cccc(F)c3)cc12	none
COc1ccc(-c2cc(C(=O)NCC(C)C)c3c(C4CCNC4)nn(C)c3n2)cc1 (centres undefined)	KDM5B inh 79µM
O=C(COC(=O)COc1ccc2ccccc2c1)Nc1ccccc1	none
Cc1cccc(OCC(=O)NCCCNC(=O)c2ccncc2)c1	none
Cc1nc(-c2ccc(CNC(=O)c3cnccn3)s2)cs1	none
CCN(Cc1cc2ccccc2[nH]c1=O)S(=O)(=O)c1ccc(C)cc1	none
CC(C)(C)C(C)(O)C#CCN1CCCC1 (centres undefined)	none
CCNC(=O)c1cccnc1OC1CCN(C(=O)Cc2ccccc2)C1 (centres undefined)	none
CC(=O)N1CCNc2cc(-c3ccc(Oc4ccccc4)cc3)ncc2C1	none
Cc1ccc(CN2Cc3[nH]cnc3C[C@H]2C(=O)N2CCC(Cc3ccccc3)CC2)cc1	none
CC1=C/C(=N\NC(=S)Nc2ccccc2C)CC1	none
O=C(NCc1nnc2ccc(-c3ccccc3)nn12)c1ccc(F)cc1	KDM5B inh 31.6µM
Cc1nn(-c2ccc(C(C)(C)C)cc2)c(C)c1[C@@H]1C=C[C@@H](NC(=O)NCc2ccccc2)C1	KDM5B inh 32µM
COc1cccc2sc(NC(=O)c3ccc4c(c3)OCCN(C3CCC3)C4)nc12	KDM5B inh 35.5µM
C=CCNC(=O)C(NC(=O)c1cccs1)C1CCN(C(=O)c2ccc(F)cc2)CC1 (centres undefined)	KDM5B inh 28µM
COCc1nnc2n1CCC(NC(=O)C1(c3ccc(OC)cc3)CC1)CC2 (centres undefined)	none
Cc1nc(-c2cccc(NC(=O)N3CCCC3c3c(C)noc3C)c2)cs1 (centres undefined)	none
O=C(c1cc(C2CC2)nc2onc(C3CCNC3)c12)N1CCC(F)CC1 (centres undefined)	none
CC1CCCCC1NC(=O)c1cc(Sc2cccc(Cl)c2)nc2ccccc12 (centres undefined)	none
N#Cc1cccc(NC(=O)N[C@H]2CO[C@H]3[C@@H]2OC[C@@H]3Nc2nccc(-c3cccs3)n2)c1	none
COc1cccc2c(C)nc(Nc3nc(C)c(Cc4ccc(Cl)cc4)c(=O)[nH]3)nc12	none
O=S1(=O)CCN(C2CCCCC2)c2c(F)nc(N3CCOCC3)c(F)c21	none
Cc1cn2nc(C(=O)NCc3ccccc3F)cc2c(N2CCCC2)n1	KDM5B inh 25µM
CN1CCN(c2cc(=O)c3ccnc(-c4ccc([S+](C)(=O)[O-])cc4)c3o2)CC1	KDM5B inh 32µM
Cc1ccc(O)c(NC(=O)c2cc(-c3cccnc3)nc3ccccc23)c1	none
Cc1ccc(NC(=O)Cn2ccn3nc4c(c3c2=O)CCCCC4)cc1C	none
CC(C)(C)c1nnc2n1C(C(=O)NCCc1ccc(Cl)cc1)CC2 (centres undefined)	none
CCOc1ccccc1/C=C1\NC(=O)NC1=O	none
CC(C)COc1cccc(C(=O)Nc2cccc(C(F)(F)F)c2)c1	none
Cc1noc([C@@H]2CN(C(=O)c3occc3C)C[C@H]2COCC2CC2)n1	none
O=C(Cn1cnc2ccccc2c1=O)Nc1ccc(Cl)c(S(=O)(=O)N2CCOCC2)c1	none
COc1ccc(NC(=O)N2CCc3nc(-c4cccc(F)c4)[nH]c3C2)cc1	none
CCNC(=O)N1CC(Oc2ccccc2-c2nc(-c3cnccn3)no2)C1	none
CC(C)n1nc(C(=O)Nc2ccc3ccccc3n2)c2ccccc2c1=O	none
O=c1[nH]c(C2CCCN(Cc3ccc(-c4ccccc4)cc3)C2)nc2ccc(F)cc12 (centres undefined)	none
Cc1nc2nc(NCc3ccc(Cl)cc3)[nH]n2c(=O)c1CCC(=O)Nc1ccc2ccccc2c1	none
O=C1COc2ccc(-c3cn[nH]c3)nc2CN1Cc1ccccc1	none
CCOc1ccc(/C=N/OCc2ccc(F)cc2Cl)cc1	none
O=C(Nc1ccccc1)c1nc2c(o1)CCN(CC1CC1)CC2	none
CCOc1nccn2c(-c3ccc(CNC(=O)c4ccnn4C)cc3)cnc12	KDM5B inh 40µM
Cc1ccc(-n2ncc(C(=O)N3CCCC3)c2-n2cccc2)cc1	none
Cc1ccccc1-c1cc(-c2ccc(=O)[nH]c2)c2cncn2c1	KDM5B inh 35µM
COCCNC(=O)CCc1cc2cc(OC)ccc2[nH]c1=O	KDM5B inh 32µM
OC[C@]12CCCN[C@@H]1CCN(Cc1cccc(-c3ccccn3)c1)C2	none
Cc1cccc(-c2cc(C(=O)N3CCN(c4ncccn4)CC3)c3ccccc3n2)c1	none
Cc1cccc(C)c1-c1nc(C(=O)N2CCCC2)n2ccccc12	KDM5B inh 40µM
O=C(CCn1ccn2nc3c(c2c1=O)CCCC3)Nc1cccc(F)c1	none
CN1CCCN(C(=O)C2CCCO2)c2ccccc21 (centres undefined)	none
CCn1ccnc1CNc1ccc(-c2nc(-c3ccccc3C)no2)cn1	KDM5B inh 28µM
COc1ccc(-c2cc3nc4c(c(=O)n3[nH]2)CCN(C(=O)COc2ccccc2C)C4)cc1	KDM5B inh 32µM
Cn1c(=O)n(C)c2cc(NC(=O)CN3C(=O)COc4ccc(C(C)(C)C)cc43)ccc21	none
CC(=O)Nc1ccc(NC(=O)COC(=O)c2c(-c3ccccc3)noc2C)cc1	none
COc1ccc(CCNC(=O)c2cnc3ccc(C)cn3c2=O)cc1OC	none
COc1ccccc1CNC(=O)C(C)C	none
Fc1ccc(COc2ccc3ccccc3c2CNCc2cccnc2)cc1	none
COC(=O)c1cc2cc3ccccc3nc2s1	none
CC(=O)NNC(N)=S	none
N#Cc1ccc(/C=C2/CCOc3ccc(Br)cc3C2=O)cc1	none
Cc1noc2c(-c3cccc(CO)c3)cc(-c3cccc(C(F)(F)F)c3)nc12	none
Cc1ccccc1-c1[nH]nc2ncc(-c3ccsc3)nc12	KDM5B inh 32µM
COc1cccc(-c2cc3c(=O)n(CCNC(=O)Cc4ccc(F)cc4)ccn3n2)c1	none
O=C(CCc1c[nH]c2ccccc12)Nc1ccc(Cl)c(Cl)c1	none
CN(C)C[C@@H]1CN(C2CCOCC2)C[C@H]1NC(=O)c1n[nH]c2ccccc12	KDM5B inh 22µM
O=C(Cn1cccc1-c1nc(-c2ccc3c(c2)OCO3)no1)NCc1ccc(Cl)cc1	none
O=C(c1cc2ccccc2oc1=O)N(Cc1ccc(C(F)(F)F)cc1)C1CC1	none
CCOc1cccc(NC(=O)c2ccc(C)cc2)c1	none
Cc1cc(CN(C)Cc2ccc(F)cc2)no1	none
O=c1cc(N2CCOCC2)oc2c(Nc3ccccc3)nccc12	none
CCCCNc1nc(-c2ccc(Cl)cc2Cl)cs1	none
COCCNC(=O)c1nc(-c2ccc([S+](C)(=O)[O-])cc2)c2ccccn12	none
